According to publication PMC4081100, “A DNA-binding-site landscape and regulatory network analysis for NAC transcription factors in Arabidopsis thaliana”:

target: T1, GST-ANAC092(1-176) (Arabidopsis thaliana, UniProt Q9FKA0 1-176); assay: universal protein binding microarray (PBM); transcription factors of Arabidopsis thaliana; high values mean tight binding; details: protein: recombinant; tags: GST; chain copies: 2; dsDNA, one strand shown
T1 sequence: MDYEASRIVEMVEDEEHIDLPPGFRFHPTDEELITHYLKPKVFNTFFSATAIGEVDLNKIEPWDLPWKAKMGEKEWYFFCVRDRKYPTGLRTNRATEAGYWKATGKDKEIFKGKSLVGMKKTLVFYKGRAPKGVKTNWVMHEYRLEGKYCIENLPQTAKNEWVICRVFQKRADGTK
Summary of the method: (§1)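 Protein amounts were determined by A280 or anti-GST western blot after glutathione–Sepharose 4B purification of GST-tagged proteins induced in cells, with zinc acetate included for zinc-finger proteins. Duplicate runs at 200 to 500 nM final were done on custom all-10-mer Agilent 4 × 180K arrays made double-stranded by primer extension. The normalised enrichment score (E-score) over gapped and ungapped 8-mers is the measure of binding.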

Sequence	binding signal [E-score]
GGGTCAAA	0.0694
CGTCAACC	0.0573
CTGGTCAA	0.0676
GGTCAAAC	0.0595
CAAGTCAA	0.0929
CTCTTGAC	0.059
GGGTCAAC	0.0723
AGTCCACG	0.062
GCGTGGAC	0.0916
TGACCAAA	0.0758
AGTCAAGG	0.104
GGCTTGAC	0.0969
CCCTTGAC	0.0597
AAAGTCAG	0.1
GCATTGAC	0.0797
CTGACCGC	0.0725
CAGTCAAG	0.051
ACTTGACC	0.0892
AAAGGTCA	0.0939
CCAGTCAA	0.0755
ACTGGTCA	0.127
GTTGACCA	0.131
TGGGTCAA	0.156
GGTCAACC	0.144

target: GST-NTL6(1-168) (Arabidopsis thaliana, UniProt Q9SCK6 1-168); assay: as above; details: protein: recombinant; tags: GST; chain copies: 2; dsDNA, one strand shown
Summary of the method: as §1

Chain of GST-NTL6(1-168) (Q9SCK6 1-168): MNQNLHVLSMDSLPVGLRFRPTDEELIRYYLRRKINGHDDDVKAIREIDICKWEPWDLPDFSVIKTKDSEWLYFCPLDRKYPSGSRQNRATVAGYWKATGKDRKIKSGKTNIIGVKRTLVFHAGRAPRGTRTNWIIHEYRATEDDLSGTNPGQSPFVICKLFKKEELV

Sequence	binding signal [E-score]
GCGAAGAC	0.12
AGTCAAGA	0.0587
AGGTCAGA	0.0962
AAGTCAGC	0.14
CTGACTTA	0.195
GGTTTGAC	0.131
TGACCTAA	0.0566
CCCTTGAC	0.0561
GTCAATGA	0.0646
CTAAGTCA	0.146
AGTTGACC	0.0645

target: T2, GST-ANAC019 NAC domain (Arabidopsis thaliana, UniProt Q9C932 14-162); assay: as above; details: protein: recombinant; tags: GST; chain copies: 2; dsDNA, one strand shown
T2 sequence: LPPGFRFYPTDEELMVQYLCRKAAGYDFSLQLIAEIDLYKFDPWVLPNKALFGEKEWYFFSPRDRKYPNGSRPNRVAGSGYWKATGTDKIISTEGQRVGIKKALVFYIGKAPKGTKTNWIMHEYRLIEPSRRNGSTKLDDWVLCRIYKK
Summary of the method: as §1

Sequence	binding signal [E-score]
GCGAAGAC	0.0689
CTCTTGAC	0.0833
AGTCCACG	0.0759
GCGTGGAC	0.0892
AGTCAAGG	0.0733
GGTTTGAC	0.0692
CCCTTGAC	0.0511
AAAGTCAG	0.0919
ACTTGACC	0.05
CCAGTCAA	0.0525
GGTCAACC	0.0527

target: T3, GST-ANAC055(1-171) (Arabidopsis thaliana, UniProt Q9LDY8 1-171); assay: as above; details: protein: recombinant; tags: GST; chain copies: 2; dsDNA, one strand shown
T3 sequence: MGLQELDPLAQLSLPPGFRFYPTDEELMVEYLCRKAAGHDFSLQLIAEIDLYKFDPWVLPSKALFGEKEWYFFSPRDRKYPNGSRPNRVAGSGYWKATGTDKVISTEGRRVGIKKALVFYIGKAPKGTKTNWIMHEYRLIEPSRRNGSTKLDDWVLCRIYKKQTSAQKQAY
Summary of the method: as §1

Sequence	binding signal [E-score]
GCGAAGAC	0.0506
GGTTTGAC	0.162
AAAGGTCA	0.106

target: T4, GST-ATAF1 NAC domain (Arabidopsis thaliana, UniProt Q39013 7-158); assay: as above; details: protein: recombinant; tags: GST; chain copies: 2; dsDNA, one strand shown
T4 sequence: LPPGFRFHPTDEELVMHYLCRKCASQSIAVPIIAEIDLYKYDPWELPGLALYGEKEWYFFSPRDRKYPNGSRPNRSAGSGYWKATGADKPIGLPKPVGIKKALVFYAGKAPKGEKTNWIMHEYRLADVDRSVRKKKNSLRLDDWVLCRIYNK
Summary of the method: as §1

Sequence	binding signal [E-score]
GGTCAAAC	0.0641
CAAGTCAA	0.0933
CTCTTGAC	0.0783
GGTTTGAC	0.171
AAAGTCAG	0.0653
GCATTGAC	0.0849
AAAGGTCA	0.137
GGTCAACC	0.0896

target: T5, GST-ANAC092(1-285) full length (Arabidopsis thaliana, UniProt Q9FKA0 1-285); assay: as above; details: protein: recombinant; tags: GST; chain copies: 2; dsDNA, one strand shown
T5 sequence: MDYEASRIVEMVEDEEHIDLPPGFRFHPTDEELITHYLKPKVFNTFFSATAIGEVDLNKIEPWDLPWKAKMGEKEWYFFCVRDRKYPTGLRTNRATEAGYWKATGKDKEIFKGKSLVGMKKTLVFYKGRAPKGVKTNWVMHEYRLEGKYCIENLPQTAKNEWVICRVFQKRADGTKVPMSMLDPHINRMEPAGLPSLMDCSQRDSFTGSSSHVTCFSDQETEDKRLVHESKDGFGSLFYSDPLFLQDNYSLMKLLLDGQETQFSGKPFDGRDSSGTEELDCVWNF
Summary of the method: as §1

Sequence	binding signal [E-score]
CGTCAACC	0.0571
GGTCAAAC	0.0869
CAAGTCAA	0.234
GGGTCAAC	0.0889
GCGTGGAC	0.19
TGACCAAA	0.126
AGTCAAGG	0.139
GGTTTGAC	0.116
CAGTCAAG	0.063
ACTTGACC	0.0507
AAAGGTCA	0.0795
TGGGTCAA	0.159
GGTCAACC	0.061

target: T6, GST-NAP(1-166) (Arabidopsis thaliana, UniProt O49255 1-166); assay: as above; details: protein: recombinant; tags: GST; chain copies: 2; dsDNA, one strand shown
T6 sequence: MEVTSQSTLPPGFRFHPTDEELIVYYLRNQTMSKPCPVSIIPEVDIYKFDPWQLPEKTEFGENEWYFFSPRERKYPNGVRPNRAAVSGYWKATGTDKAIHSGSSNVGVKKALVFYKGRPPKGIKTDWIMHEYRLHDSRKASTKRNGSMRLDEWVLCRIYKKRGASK
Summary of the method: as §1

Sequence	binding signal [E-score]
GCGAAGAC	0.0548
CTCTTGAC	0.0978
AGTCAAGG	0.0507
GGTTTGAC	0.0603
CCCTTGAC	0.067

target: T7, GST-NST2(1-184) (Arabidopsis thaliana, UniProt Q9M274 1-184); assay: as above; details: protein: recombinant; tags: GST; chain copies: 2; dsDNA, one strand shown
T7 sequence: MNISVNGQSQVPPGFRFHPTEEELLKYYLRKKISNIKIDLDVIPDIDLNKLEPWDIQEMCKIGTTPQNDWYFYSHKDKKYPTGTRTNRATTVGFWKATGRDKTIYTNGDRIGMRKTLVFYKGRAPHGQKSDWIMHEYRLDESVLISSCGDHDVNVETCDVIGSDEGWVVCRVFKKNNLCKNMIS
Summary of the method: as §1

Sequence	binding signal [E-score]
GGGTCAAA	0.0921
GGTCAAAC	0.0597
AGTCAAGG	0.0876
GGTTTGAC	0.177
AAAGTCAG	0.085
GCATTGAC	0.0561
ACTTGACC	0.11

target: T8, GST-NTL8 NAC domain (Arabidopsis thaliana, UniProt Q9XIN7 14-156); assay: as above; details: protein: recombinant; tags: GST; chain copies: 2; dsDNA, one strand shown
T8 sequence: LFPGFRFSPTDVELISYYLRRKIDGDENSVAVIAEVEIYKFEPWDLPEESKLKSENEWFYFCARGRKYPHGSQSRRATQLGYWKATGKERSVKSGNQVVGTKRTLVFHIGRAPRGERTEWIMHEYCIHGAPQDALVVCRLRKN
Summary of the method: as §1

Sequence	binding signal [E-score]
GCGAAGAC	0.109
CCCTTGAC	0.151
CAGTCAAG	0.0503
ACTTGACC	0.0948
AAAGGTCA	0.154
TGGGTCAA	0.0706

target: GST-WRKY1(266-371) (Arabidopsis thaliana, UniProt Q9SI37 266-371); assay: as above; details: protein: recombinant; tags: GST; dsDNA, one strand shown
Summary of the method: as §1

Chain of GST-WRKY1(266-371) (Q9SI37 266-371): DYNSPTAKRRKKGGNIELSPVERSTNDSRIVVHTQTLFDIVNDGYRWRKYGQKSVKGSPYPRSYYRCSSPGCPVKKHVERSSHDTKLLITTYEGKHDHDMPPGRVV

Sequence	binding signal [E-score]
GGGTCAAA	0.48
CGTCAACC	0.435
CTGGTCAA	0.488
GCGAAGAC	0.404
GGTCAAAC	0.494
CAAGTCAA	0.486
GACGACCA	0.43
CTCTTGAC	0.449
GGGTCAAC	0.493
AGTCCACG	0.438
GCGTGGAC	0.404
AGTCAAGA	0.471
GTCAGCGA	0.43
AGGTCAGA	0.449
TGACCAAA	0.457
AGTCAAGG	0.475
AAGTCAGC	0.459
CTGACTTA	0.42
GGTTTGAC	0.483

Sequence	binding signal [E-score]
GGCTTGAC	0.452
TGACCTAA	0.419
CCCTTGAC	0.459
AAAGTCAG	0.461
GCATTGAC	0.47
CTGACCGC	0.425
CAGTCAAG	0.444
GTCAATGA	0.466
ACTTGACC	0.47
AAAGGTCA	0.424
CTAAGTCA	0.413
AGTCGGTC	0.403
AGTTGACC	0.49
CCAGTCAA	0.474
ATCTTGAC	0.47
ACTGGTCA	0.433
GTTGACCA	0.492
TGGGTCAA	0.483
GGTCAACC	0.491
